In PubChem BioAssay AID1159580 (chemical genetic matrix, 2015):
In all, about 5,500 compounds went through this assay and about 2,000 (36%) were called active. About 18% were inconclusive and are not listed. Cut-off read from the data, not from the text of the source: active = normalized growth mostly below about 0.91 (no sharp cut-off); inconclusive = no clear call, values can overlap the other calls; inactive = mostly above about 0.92. Some of the results follow.

Assay: chemical genetic growth profiling, strain panel (AID 1159580);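 note: tested at 20 µM; growth read once vehicle control cultures reached saturation at 30 °C; 1 = growth at the plate median or of vehicle wells; lower values mean less growth of the strain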
Conditions: growth OD

Measured: normalized growth

O=C1CC2OCC=C3CN4CC[C@]56c7ccccc7N1C5[C@H]2[C@H]3CC46 (some centres not stated)
inactive: S. cerevisiae deletion strains, locus YJR075W, strain HOC1, stronger effect = lower value 1.01 | S. cerevisiae deletion strains, locus YKL009W, strain mrt4, stronger effect = lower value 1 | S. cerevisiae deletion strains, locus YKL068W, stronger effect = lower value 1 | S. cerevisiae deletion strains, locus YKL085W, strain MDH1 (second series), stronger effect = lower value 1 | S. cerevisiae deletion strains, locus YKL085W, strain MDH1, stronger effect = lower value 1 | S. cerevisiae deletion strains, locus YKL160W, strain elf1, stronger effect = lower value 1.03 | S. cerevisiae deletion strains, locus YKL190W, strain CNB1, stronger effect = lower value 1.01 | S. cerevisiae deletion strains, locus YKR001C, strain vps1, stronger effect = lower value 0.996 | S. cerevisiae deletion strains, locus YKR026C, strain gcn3, stronger effect = lower value 1.04 | S. cerevisiae deletion strains, locus YKR091W, strain srl3, stronger effect = lower value 1.01 | S. cerevisiae deletion strains, locus YLL001W, strain dnm1, stronger effect = lower value 1.03 | S. cerevisiae deletion strains, locus YLL026W, stronger effect = lower value 1.01 | S. cerevisiae deletion strains, locus YLL041C, strain sdh2, stronger effect = lower value 1.02 | S. cerevisiae deletion strains, locus YLR027C, strain aat2, stronger effect = lower value 1.03 | S. cerevisiae deletion strains, locus YLR039C, strain RIC1, stronger effect = lower value 1.03 | S. cerevisiae deletion strains, locus YLR058C, strain SHM2, stronger effect = lower value 1.02 | S. cerevisiae deletion strains, locus YLR102C, strain apc9, stronger effect = lower value 1 | S. cerevisiae deletion strains, locus YLR113W, strain HOG1, stronger effect = lower value 0.938 | S. cerevisiae deletion strains, locus YLR221C, strain rsa3, stronger effect = lower value 1.02 | S. cerevisiae deletion strains, locus YLR258W, strain gsy2, stronger effect = lower value 1.03 | S. cerevisiae deletion strains, locus YLR262C, strain YPT6 (second series), stronger effect = lower value 1.05 | S. cerevisiae deletion strains, locus YLR262C, strain YPT6, stronger effect = lower value 1.1 | S. cerevisiae deletion strains, locus YLR268W, strain sec22, stronger effect = lower value 0.994 | S. cerevisiae deletion strains, locus YLR320W, strain mms22, stronger effect = lower value 1.03 | S. cerevisiae deletion strains, locus YLR330W, strain CHS5, stronger effect = lower value 1.01 | S. cerevisiae deletion strains, locus YLR342W, strain FKS1 (second series), stronger effect = lower value 0.999 | S. cerevisiae deletion strains, locus YLR342W, strain FKS1, stronger effect = lower value 1.01 | S. cerevisiae deletion strains, locus YLR357W, strain rsc2, stronger effect = lower value 1.03 | S. cerevisiae deletion strains, locus YLR370C, strain arc18, stronger effect = lower value 1.03 | S. cerevisiae deletion strains, locus YLR371W, strain rom2, stronger effect = lower value 0.993 | S. cerevisiae deletion strains, locus YLR384C, strain iki3, stronger effect = lower value 1.03 | S. cerevisiae deletion strains, locus YLR418C, strain cdc73, stronger effect = lower value 0.961 | S. cerevisiae deletion strains, locus YML016C, strain PPZ1, stronger effect = lower value 1.01 | S. cerevisiae deletion strains, locus YML032C, strain rad52, stronger effect = lower value 0.995 | S. cerevisiae deletion strains, locus YML120C, strain ndi1, stronger effect = lower value 1.02 | S. cerevisiae deletion strains, locus YML124C, strain tub3, stronger effect = lower value 0.999 | S. cerevisiae deletion strains, locus YMR058W, strain fet3, stronger effect = lower value 1.02 | S. cerevisiae deletion strains, locus YMR078C, strain ctf18, stronger effect = lower value 0.998 | S. cerevisiae deletion strains, locus YMR125W, strain sto1, stronger effect = lower value 1.02 | S. cerevisiae deletion strains, locus YMR129W, stronger effect = lower value 1.03 | S. cerevisiae deletion strains, locus YMR205C, strain PFK2, stronger effect = lower value 1.05 | S. cerevisiae deletion strains, locus YMR223W, strain ubp8, stronger effect = lower value 0.989 | S. cerevisiae deletion strains, locus YMR231W, strain pep5, stronger effect = lower value 1.03 | S. cerevisiae deletion strains, locus YMR263W, strain SAP30, stronger effect = lower value 1.01 | S. cerevisiae deletion strains, locus YMR307W, strain GAS1, stronger effect = lower value 0.979 | S. cerevisiae deletion strains, locus YNL067W, strain RPL9B, stronger effect = lower value 1.01 | S. cerevisiae deletion strains, locus YNL071W, strain lat1, stronger effect = lower value 1.01 | S. cerevisiae deletion strains, locus YNL128W, strain TEP1, stronger effect = lower value 1.01 | S. cerevisiae deletion strains, locus YNL153C, strain GIM3, stronger effect = lower value 1.02 | S. cerevisiae deletion strains, locus YNL183C, strain NPR1, stronger effect = lower value 0.933 | S. cerevisiae deletion strains, locus YNL209W, strain ssb2, stronger effect = lower value 1.02 | S. cerevisiae deletion strains, locus YNL233W, strain BNI4, stronger effect = lower value 1.01 | S. cerevisiae deletion strains, locus YNL248C, strain rpa49, stronger effect = lower value 1.04 | S. cerevisiae deletion strains, locus YNL250W, strain rad50, stronger effect = lower value 1 | S. cerevisiae deletion strains, locus YNL271C, strain bni1, stronger effect = lower value 0.997 | S. cerevisiae deletion strains, locus YNL298W, strain CLA4, stronger effect = lower value 0.993 | S. cerevisiae deletion strains, locus YNL307C, strain MCK1, stronger effect = lower value 0.994 | S. cerevisiae deletion strains, locus YNL322C, strain KRE1 (second series), stronger effect = lower value 1.03 | S. cerevisiae deletion strains, locus YNL322C, strain KRE1, stronger effect = lower value 1.01 | S. cerevisiae deletion strains, locus YNR049C, strain mso1, stronger effect = lower value 1.01 | S. cerevisiae deletion strains, locus YNR052C, strain pop2, stronger effect = lower value 0.997 | S. cerevisiae deletion strains, locus YOL006C, strain TOP1, stronger effect = lower value 1.03 | S. cerevisiae deletion strains, locus YOL012C, strain htz1 1.63 | S. cerevisiae deletion strains, locus YOL147C, strain pex11, stronger effect = lower value 0.995 | S. cerevisiae deletion strains, locus YOR001W, strain rrp6, stronger effect = lower value 1.04 | S. cerevisiae deletion strains, locus YOR061W, strain CKA2, stronger effect = lower value 1.01 | S. cerevisiae deletion strains, locus YOR069W, strain VPS5, stronger effect = lower value 1.01 | S. cerevisiae deletion strains, locus YOR070C, strain gyp1, stronger effect = lower value 1.01 | S. cerevisiae deletion strains, locus YOR080W, strain dia2, stronger effect = lower value 1.04 | S. cerevisiae deletion strains, locus YOR083W, strain WHI5, stronger effect = lower value 1.02 | S. cerevisiae deletion strains, locus YOR106W, strain vam3, stronger effect = lower value 1.04 | S. cerevisiae deletion strains, locus YOR136W, strain idh2, stronger effect = lower value 0.985 | S. cerevisiae deletion strains, locus YOR144C, strain elg1, stronger effect = lower value 1 | S. cerevisiae deletion strains, locus YOR184W, strain ser1, stronger effect = lower value 0.979 | S. cerevisiae deletion strains, locus YOR231W, strain MKK1, stronger effect = lower value 0.955 | S. cerevisiae deletion strains, locus YOR265W, strain rbl2, stronger effect = lower value 1.03 | S. cerevisiae deletion strains, locus YOR270C, strain vph1, stronger effect = lower value 1.05 | S. cerevisiae deletion strains, locus YOR290C, strain snf2, stronger effect = lower value 1.02 | S. cerevisiae deletion strains, locus YOR316C, strain cot1, stronger effect = lower value 1 | S. cerevisiae deletion strains, locus YPL051W, strain arl3, stronger effect = lower value 1.03 | S. cerevisiae deletion strains, locus YPL055C, strain LGE1, stronger effect = lower value 1.03 | S. cerevisiae deletion strains, locus YPL078C, strain atp4, stronger effect = lower value 1.02 | S. cerevisiae deletion strains, locus YPL106C, strain sse1, stronger effect = lower value 1.03 | S. cerevisiae deletion strains, locus YPL240C, strain hsp82, stronger effect = lower value 1.03 | S. cerevisiae deletion strains, locus YPL241C, strain CIN2, stronger effect = lower value 0.978 | S. cerevisiae deletion strains, locus YPL256C, strain CLN2, stronger effect = lower value 0.951 | S. cerevisiae deletion strains, locus YPR119W, strain clb2, stronger effect = lower value 0.995 | S. cerevisiae deletion strains, locus YPR141C, strain kar3, stronger effect = lower value 1 | S. cerevisiae deletion strains, locus YPR163C, strain tif3, stronger effect = lower value 0.996 | S. cerevisiae deletion strains, locus YPR167C, strain met16, stronger effect = lower value 1.01 | S. cerevisiae deletion strains, strain wtn01, stronger effect = lower value 0.993 | S. cerevisiae strains, strain wild type, stronger effect = lower value 1.01
